High-throughput results: PubChem BioAssay, National Center for Advancing Translational Sciences (NCATS)
Only some compounds are listed: those with a hit (about 2.4% of all), similar ones and a draw of the others.
WRN helicase inh: WRN helicase (human) inhibition; Potency, µM (titrated, usually from 114 µM), hits mostly inhibitors; AID 651768; Q14191; WRN helicase unwinding, fluorescent forked duplex, kinetic; hit rate 0.46% among 360,000; further: nearly all actives have a fitted effect of over 55% in size
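Kinetic fluorescence helicase assay: unwinding of a quenched forked DNA duplex (100 nM final) with 2 mM ATP final raises red fluorescence (525/598 nm). Compounds sat 15 min at room temperature with 20 nM WRN beforehand.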
POLI inh: DNA polymerase iota (human) inhibition. AID 588590. Q9UNA4. hit rate 1% among 390,000. Pol iota fluorescent replication assay, 10 min. Potency, µM (series often up to 115 µM), actives largely listed as inhibitors
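Fluorescent replication assay read twice, at 0 min and 10 min after adding 50 nM (final) substrate. Enzyme (10 nM) and compounds were first incubated 15 min at room temperature; enzyme-free buffer wells were negative controls.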
Pol eta inh: inhibitors of human DNA polymerase eta; Q9Y253; recombinant Pol eta, fluorescent DNA replication assay; Potency, µM (top dose mostly 114 µM), hits mostly inhibitors; hit rate 1.2% among 390,000; AID 588591
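Pol eta (10 nM) was preincubated with compounds for 15 min at room temperature, after which fluorescent replication substrate (50 nM final) was added to start the reaction. Fluorescence was read kinetically at 0 and 10 min.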
FEN1 inhibitor: human FEN1 inhibition; Potency, µM (top dose mostly 114 µM), hits mostly inhibitors; AID 588795; P39748; hit rate 0.35% among 390,000; Recombinant FEN1 flap cleavage, fluorescence, 15 min; further: nearly all actives have a fitted effect of over 65% in size
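Read-out was taken twice, immediately and after 15 min, following addition of 50 nM substrate to 10 nM FEN1 that had sat with test compound for 15 min at room temperature. Curves came from a four-parameter Hill model.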
Pol kappa inh: blocks human DNA polymerase kappa activity | Q9UBT6 | purified Pol kappa, fluorescent DNA synthesis assay, 10 min | Potency, µM (top dose mostly 107 µM), most hits filed as inhibitors | hit rate 0.53% among 400,000 | AID 588579
Target sequence (Q9UBT6 whole entry, looked up): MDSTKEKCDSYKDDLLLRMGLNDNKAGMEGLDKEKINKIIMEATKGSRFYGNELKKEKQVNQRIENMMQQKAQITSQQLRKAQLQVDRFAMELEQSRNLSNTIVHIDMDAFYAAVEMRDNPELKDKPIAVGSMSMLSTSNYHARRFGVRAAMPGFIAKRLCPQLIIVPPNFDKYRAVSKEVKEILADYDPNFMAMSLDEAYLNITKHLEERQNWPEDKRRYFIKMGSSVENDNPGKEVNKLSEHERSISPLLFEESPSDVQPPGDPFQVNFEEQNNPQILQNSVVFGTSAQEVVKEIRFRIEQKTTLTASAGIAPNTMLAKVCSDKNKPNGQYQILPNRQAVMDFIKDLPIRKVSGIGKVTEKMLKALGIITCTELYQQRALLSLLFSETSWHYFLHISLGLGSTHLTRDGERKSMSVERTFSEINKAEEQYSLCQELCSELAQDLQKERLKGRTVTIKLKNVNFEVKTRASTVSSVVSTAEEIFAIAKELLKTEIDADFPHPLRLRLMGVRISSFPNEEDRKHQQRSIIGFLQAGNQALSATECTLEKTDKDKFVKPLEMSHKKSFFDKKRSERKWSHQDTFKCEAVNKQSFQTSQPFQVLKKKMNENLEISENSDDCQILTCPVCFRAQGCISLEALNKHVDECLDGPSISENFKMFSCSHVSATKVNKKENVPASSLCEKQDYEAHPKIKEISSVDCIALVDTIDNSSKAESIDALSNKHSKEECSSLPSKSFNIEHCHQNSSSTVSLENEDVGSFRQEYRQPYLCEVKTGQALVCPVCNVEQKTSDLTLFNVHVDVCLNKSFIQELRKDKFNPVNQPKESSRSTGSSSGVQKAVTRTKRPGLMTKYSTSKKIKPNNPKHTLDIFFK
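First, compounds were pin-transferred onto 10 nM Pol kappa. After 15 min at room temperature, substrate was added to 50 nM final. Fluorescence was then measured kinetically at 0 and 10 min.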
Pol beta inh: inhibitors of human DNA polymerase beta; P06746; Pol beta primer extension/strand displacement, fluorescence kinetic; Potency, µM (series often up to 114 µM), actives largely listed as inhibitors; hit rate 1.3% among 340,000; AID 485314
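Values derive from four-parameter Hill fits of normalized kinetic data: reads at 0 and 10 min following addition of 50 nM substrate to 10 nM Pol beta preincubated 15 min with compound.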
Numbers stand for hits; n = inactive; u = inconclusive; x = not tested or not shown. The call rests on the fitted dose curve; in most records, active means well fitted curve in the direction sought with a large enough effect; inconclusive means small, poorly fitted or top-dose-only effect, or another doubt; inactive means no such curve, though single readings can be large; an effect the other way counts as inactive or inconclusive.

SMILES | WRN helicase inh | POLI inh | Pol eta inh | FEN1 inhibitor | Pol kappa inh | Pol beta inh
CSc1nsc(/C=C/Nc2ccc(O)cc2C)c1C#N | u | 25.1µM | n | u | n | n
COc1cc(C2/C(=C(\O)c3ccc4c(c3)CC(C)O4)C(=O)C(=O)N2CC2CCCO2)cc(OC)c1OC (centres undefined) | n | n | n | n | n | n
O=C(O)c1ccc(NC(=O)c2ccccc2Br)c(NC(=O)c2ccccc2Br)c1 | n | n | n | n | n | n
O=C(Cc1ccc(-n2cccc2)cc1)NCc1cccs1 | n | n | u | n | n | 45µM
Cc1cc(O)c(C=O)c2c1C(=O)Oc1c(C)c(O)c3c(c1O2)C(O)OC3=O (centres undefined) | x | x | x | x | 10µM | x
CCCCCCC[n+]1c(/C=C/c2ccc(N(C)C)cc2)sc2ccccc21 | x | 79µM | x | 35µM | 40µM | x
O=C(OCc1nnc(-c2ccccc2)o1)c1cccc(S(=O)(=O)N2CCOCC2)c1 | n | n | n | n | 89µM | x
C(=C\c1ccnc2ccccc12)/c1ccc(N2CCOCC2)cc1 | x | u | x | 45µM | u | x
C=C(C)C(=O)Nc1cccc(C2=NOC3(C2)C[C@@H](C(N)=O)N(C(=O)[C@H]2CCC(=O)N2)C3)c1 (some centres undefined) | n | n | n | n | n | 56µM
COc1ccc(CN(Cc2ccccc2)C(=O)c2ccc(NC(C)=O)cc2)cc1COc1ccc(NC(C)=O)cc1 | x | n | x | n | n | x
CCN(CC)S(=O)(=O)c1ccc2oc(Nc3ccccc3)nc2c1 | n | n | u | n | n | n
Cc1ccc(N=C2NC(=O)/C(=C\c3ccco3)S2)cc1 | u | 31.6µM | 14.1µM | n | u | u
COc1cc(C(c2c(C)[nH][nH]c2=O)c2c(C)[nH][nH]c2=O)ccc1OC(C)C | n | n | n | n | n | n
O=C(Nc1ccc(NC(=O)c2ccccc2Cl)cc1)c1cccnc1 | n | n | n | n | n | n
Cc1cc(N)c2ccccc2[n+]1CCCCCCCCCC[n+]1c(C)cc(N)c2ccccc21 | x | u | n | x | u | 32µM
CC(=C/c1ccccc1)/C=N/NC(=O)c1ccc2nc[nH]c2c1 | n | n | n | n | n | 32µM
Cc1ccc(S(=O)(=O)/N=C2/NC(=O)/C(=C/c3cccnc3)S2)cc1 | u | u | u | n | n | u
Nc1nc(SCC(=O)Nc2ccc(C(F)(F)F)cc2)[nH]c(=O)c1NC(=O)c1ccc(F)c(F)c1 | n | n | n | n | n | n
Cc1cc(C)c(NC(=O)c2cc(S(=O)(=O)N3CCCC3)cn2C)c(C)c1 | x | n | n | n | n | n
O=C(CSc1nnc(-c2c[nH]c3ccccc23)n1CC1CCCO1)Nc1ccc2c(c1)OCCO2 (centres undefined) | n | n | n | n | n | n
CC(=O)c1c(N2CCN(Cc3ccccc3)CC2)nc(=S)n(-c2ccccc2)c1C | n | n | n | n | n | n
Cc1cccc(C)c1NC(=O)CS(=O)CC(=O)Nc1ccc(N2CCOCC2)cc1 (centres undefined) | n | n | n | n | n | n
CCc1ccc(Nc2nnc(SCC(=O)NC(=O)CN3CCCC3=O)s2)cc1 | n | 45µM | 45µM | n | n | x
O=c1c2cc3c(cc2n(Cc2ccc(F)cc2)c(=O)n1Cc1nc(-c2ccccc2)no1)OCO3 | x | n | n | n | n | n
CC1CCN(c2ccc(S(=O)(=O)N3CCC(C)CC3)cc2N)CC1 | n | n | n | n | n | n
SMILES | WRN helicase inh | POLI inh | Pol eta inh | FEN1 inhibitor | Pol kappa inh | Pol beta inh
Cc1nn(CC(C)C)c(Cl)c1C(=O)N(c1ccc(Cl)cc1F)S(C)(=O)=O | n | n | n | n | n | n
COC/C=C/C1=CC2=CC(=O)C(C)(OC(=O)c3cnc4ccccc4n3)C(=O)C2=CN1c1ccc(CO)cc1 (centres undefined) | x | x | x | x | x | 1.8µM
CSC1=N/C(=C\c2ccc(Cl)cc2)C(=O)N1N(C)C | n | n | n | n | n | n
CCOC(=O)c1cnc2c(ccc3ccccc32)c1Cl | n | n | n | n | n | n
O=C(CSc1nc2ccccc2o1)Nc1nc2ccc(Br)cc2s1 | n | n | u | n | n | u
CC(=O)Nc1scc(C)c1-c1nc2ccccc2s1 | n | n | n | u | n | u
